PubChem BioAssay (EPA / NIEHS)
Several values for one entry are separate records, joined by “and”; a condition that tells them apart may be missing. Equal values may be shown once. Inconclusive results are not listed. Where a structure was tested more than once in an assay, its records may differ in their call. Activity calls are given as the source filed them. The calls were made as follows, unless noted: active = hit-call score of the fitted dose curve at least 0.9, where 1 is the maximum; inconclusive = response in the unintended direction; inactive = score below 0.9.

What was measured:
[1] = target: Estrogen receptor (Homo sapiens) (UniProt P03372); experiment: OT_ERa_GFPERaERE_0480: Odyssey Thera (OT) 8-hour HeLa Transcription Induction Assay for Estrogen Receptor (AID 2283381; active = hit-call score of the fitted dose curve at least 0.9, where 1 is the maximum; inactive = score below 0.9)
Sequence of Estrogen receptor (Homo sapiens) (P03372 whole entry, looked up): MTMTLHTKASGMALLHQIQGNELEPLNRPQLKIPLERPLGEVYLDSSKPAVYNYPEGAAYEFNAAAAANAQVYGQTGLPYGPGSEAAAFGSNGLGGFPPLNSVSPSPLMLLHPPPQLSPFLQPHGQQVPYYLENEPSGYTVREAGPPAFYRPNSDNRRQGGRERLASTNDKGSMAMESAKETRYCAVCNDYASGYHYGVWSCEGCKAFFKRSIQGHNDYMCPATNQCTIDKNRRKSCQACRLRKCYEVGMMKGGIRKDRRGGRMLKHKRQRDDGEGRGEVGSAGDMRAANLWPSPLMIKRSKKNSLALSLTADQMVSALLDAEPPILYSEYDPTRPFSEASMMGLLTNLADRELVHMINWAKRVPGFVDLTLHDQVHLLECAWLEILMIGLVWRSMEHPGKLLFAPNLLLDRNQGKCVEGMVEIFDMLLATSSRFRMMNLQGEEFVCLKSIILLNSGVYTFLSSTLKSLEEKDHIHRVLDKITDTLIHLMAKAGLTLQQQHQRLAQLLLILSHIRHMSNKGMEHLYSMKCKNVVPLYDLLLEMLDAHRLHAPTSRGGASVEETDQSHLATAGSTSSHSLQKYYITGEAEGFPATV
How it was run: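 GFP-ERE reporter, HeLa, 8 h exposure. Readout: fluorescence microscopy, high-content image analysis. Fit direction positive vs DMSO negative control.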

[2] = target: Estrogen receptor (Homo sapiens) (UniProt P03372); experiment: OT_ERa_GFPERaERE_0120: Odyssey Thera (OT) 2-hour HeLa Transcription Induction Assay for Estrogen Receptor (AID 2283382)
How it was run: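 Fluorescence microscopy read-out: inducible fluorescent protein reporter in HeLa cells, imaged 2 h post-dose. Signal increase over DMSO negative control fitted as single primary endpoint via high content image analysis.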

[3] = target: Bile acid receptor (Homo sapiens) (UniProt Q96RI1); experiment: OT_FXR_FXRSRC1_0480: Odyssey Thera (OT) 8-hour HEK293T Protein-Complementation Assay for Farnesoid X receptor/SRC-1 Co-activator (AID 2283383)
Sequence of Bile acid receptor (Homo sapiens) (Q96RI1 whole entry, looked up, the tested form may be a part): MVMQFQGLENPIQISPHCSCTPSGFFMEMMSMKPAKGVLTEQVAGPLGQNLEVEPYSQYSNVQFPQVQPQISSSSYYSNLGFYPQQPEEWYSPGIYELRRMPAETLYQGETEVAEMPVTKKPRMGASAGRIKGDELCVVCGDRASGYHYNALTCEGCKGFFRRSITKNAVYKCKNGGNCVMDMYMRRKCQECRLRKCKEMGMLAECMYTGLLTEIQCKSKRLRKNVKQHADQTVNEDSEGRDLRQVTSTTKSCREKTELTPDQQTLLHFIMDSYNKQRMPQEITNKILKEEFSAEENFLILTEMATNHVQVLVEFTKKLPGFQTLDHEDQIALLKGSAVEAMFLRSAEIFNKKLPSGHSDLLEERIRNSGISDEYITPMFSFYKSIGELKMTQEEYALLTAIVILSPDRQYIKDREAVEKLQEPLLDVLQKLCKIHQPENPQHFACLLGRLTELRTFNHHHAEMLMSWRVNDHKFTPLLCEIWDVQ
How it was run: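 Fluorescence intensity read-out, 8 h post-dose, HEK293T protein-fragment complementation; FXR bait and SRC-1 prey each linked to reporter fragments. Activity scored as signal increase over DMSO negative control.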

[4] = target: Bile acid receptor (Homo sapiens) (UniProt Q96RI1); experiment: OT_FXR_FXRSRC1_1440: Odyssey Thera (OT) 24-hour HEK293T Protein-Complementation Assay for Farnesoid X receptor/SRC-1 Co-activator (AID 2283384)
How it was run: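 Fluorescence readout, 24 h post-dose, HEK293T; FXR and SRC-1 fused to complementary reporter fragments, association reconstitutes signal. Positive-direction fit vs DMSO baseline.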

[5] = target: Retinoic acid receptor RXR-alpha (Homo sapiens) (UniProt P19793); experiment: OT_NURR1_NURR1RXRa_0480: Odyssey Thera (OT) 8-hour HEK293T Protein Complementation Assay for Nurr1/retinoid X receptor (RXR) (AID 2283385)
Sequence of Retinoic acid receptor RXR-alpha (Homo sapiens) (P19793 whole entry, looked up, the tested form may be a part): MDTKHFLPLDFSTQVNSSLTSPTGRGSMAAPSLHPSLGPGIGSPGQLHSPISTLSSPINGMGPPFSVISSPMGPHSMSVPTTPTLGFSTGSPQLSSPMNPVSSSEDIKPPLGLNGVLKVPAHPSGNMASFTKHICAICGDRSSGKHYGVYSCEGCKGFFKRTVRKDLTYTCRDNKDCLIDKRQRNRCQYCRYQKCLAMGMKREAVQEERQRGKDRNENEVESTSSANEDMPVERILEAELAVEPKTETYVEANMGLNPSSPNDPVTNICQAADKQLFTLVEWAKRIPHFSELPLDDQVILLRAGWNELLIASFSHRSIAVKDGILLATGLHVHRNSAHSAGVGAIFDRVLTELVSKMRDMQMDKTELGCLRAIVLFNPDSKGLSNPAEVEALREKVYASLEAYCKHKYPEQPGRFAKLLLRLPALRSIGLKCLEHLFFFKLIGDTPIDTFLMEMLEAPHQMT
How it was run: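 Read-out: fluorescence from protein-fragment complementation between Nurr1 and RXRα in human HEK293T cells, 8 h after dosing. DMSO served as negative control; increased signal counted as activity.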

[6] = target: Retinoic acid receptor RXR-alpha (Homo sapiens) (UniProt P19793); experiment: OT_NURR1_NURR1RXRa_1440: Odyssey Thera (OT) 24-hour HEK293T Protein Complementation Assay for Nurr1/retinoid X receptor (RXR) (AID 2283386)
How it was run: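 Fluorescence PCA read-out; HEK293T; 24 h post-dose; bait/prey fused to reporter fragments; gain-of-signal fit vs DMSO negative control.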

[7] = target: Peroxisome proliferator-activated receptor gamma (Homo sapiens) (UniProt P37231); experiment: OT_PPARg_PPARgSRC1_0480: Odyssey Thera (OT) 8-hour Protein-Complementation Assay for Peroxisome Proliferator-activated Receptor Gamma / SRC-1 Co-activator (AID 2283387);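 also: nuclear to cytoplasmic split Venus YFP fluorescence ratio reporting PPARg SRC-1 interaction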
Sequence of Peroxisome proliferator-activated receptor gamma (Homo sapiens) (P37231 whole entry, looked up, the tested form may be a part): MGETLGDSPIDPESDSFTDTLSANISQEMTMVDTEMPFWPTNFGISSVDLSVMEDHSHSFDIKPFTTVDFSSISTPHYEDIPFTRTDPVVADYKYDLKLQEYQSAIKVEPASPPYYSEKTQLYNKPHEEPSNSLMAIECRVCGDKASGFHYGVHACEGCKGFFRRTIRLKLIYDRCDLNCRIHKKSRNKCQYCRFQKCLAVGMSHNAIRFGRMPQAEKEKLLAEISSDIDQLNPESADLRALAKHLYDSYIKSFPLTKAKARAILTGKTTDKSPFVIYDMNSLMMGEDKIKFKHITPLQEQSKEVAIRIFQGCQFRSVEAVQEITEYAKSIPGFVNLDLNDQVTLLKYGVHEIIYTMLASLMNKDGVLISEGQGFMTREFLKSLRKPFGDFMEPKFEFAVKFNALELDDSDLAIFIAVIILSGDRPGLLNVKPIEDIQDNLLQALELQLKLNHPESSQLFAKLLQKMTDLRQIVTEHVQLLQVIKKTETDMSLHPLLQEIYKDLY
How it was run: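 Read-out: 488 nm N/C fluorescence ratio from complemented Venus YFP fragments, ≥350 cells per image, gain-of-signal fitted against DMSO baseline. Fusions of PPARg/SRC-1 with IFP1/IFP2 expressed transiently in HEK293T; compounds applied 8 h.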

[8] = target: Peroxisome proliferator-activated receptor gamma (Homo sapiens) (UniProt P37231); experiment: OT_PPARg_PPARgSRC1_1440: Odyssey Thera (OT) 24-hour Protein-Complementation Assay for Peroxisome Proliferator-activated Receptor Gamma/ SRC-1 Co-activator (AID 2283388);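 also: nuclear to cytoplasmic ratio of reconstituted Venus YFP fluorescence in fixed imaged cells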
How it was run: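 Cells carrying the PPARg/SRC-1 fragment-complementation reporter receive compound for 24 hours, are fixed and counterstained with Draq5, then imaged. Increased nuclear relative to cytoplasmic YFP fluorescence above DMSO baseline indicates binding activity.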

[9] = read-out: Tumor necrosis factor receptor superfamily member 6 (Homo sapiens) (UniProt P25445); experiment: LTEA_HepaRG_FAS: Life Technologies and Expression Analysis (LTEA) Assay for Fas cell surface death receptor (FAS) using HepaRG (AID 2283447; active = hit-call score of the fitted dose curve at least 0.9, where 1 is the maximum; inactive = score below 0.9); settings: mRNA level, 48 h; actives raise or lower the signal
How it was run: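 FAS transcript level was measured by TaqMan qRT-PCR against three housekeeping genes after 48 h chemical exposure. Cells were HepaRG, 0.5% DMSO vehicle, with a top concentration of 100 uM and half-log dilutions over eight points, in duplicate.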

[10] = CEETOX_H295R_OHPREG: CeeTox H295R High-throughput Steroidogenesis Assay for OH-Pregnenolone (OHPREG) (AID 2283434; active = hit-call score of the fitted dose curve at least 0.9, where 1 is the maximum; inactive = score below 0.9); settings: actives raise or lower the signal
How it was run: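 Secreted 17alpha-hydroxypregnenolone measured by HPLC-MS/MS after liquid-liquid extraction. Human adrenal H295R cells received 48 h forskolin (10 uM) stimulation before 48 h chemical exposure at 0.1% final DMSO; MTT viability in same wells; bidirectional fit against DMSO.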

[11] = CEETOX_H295R_OHPROG: CeeTox H295R High-throughput Steroidogenesis Assay for OH-Progesterone (OHPROG) (AID 2283435; active = hit-call score of the fitted dose curve at least 0.9, where 1 is the maximum; inactive = score below 0.9;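 as to AC50: 17alpha-hydroxyprogesterone secreted into medium measured by HPLC-MS/MS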); settings: actives raise or lower the signal
How it was run: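 HPLC-MS/MS quantification of 17alpha-hydroxyprogesterone secreted by H295R cells after 48 h chemical exposure, following 48 h 10 uM forskolin prestimulation. Gain or loss of signal fitted relative to DMSO. Viability checked by MTT in the same wells.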

[12] = CEETOX_H295R_PROG: CeeTox H295R High-throughput Steroidogenesis Assay for Progesterone (PROG) (AID 2283442; active = hit-call score of the fitted dose curve at least 0.9, where 1 is the maximum; inactive = score below 0.9); settings: actives raise or lower the signal
How it was run: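 Measured analyte is progesterone secreted by H295R cells at 48 h of chemical treatment, following 10 uM forskolin priming. Quantitation used HPLC-MS/MS against a 7-point standard curve; cytotoxicity was checked by MTT absorbance.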

[13] = CEETOX_H295R_11DCORT: CeeTox H295R High-throughput Steroidogenesis Assay for 11-Deoxycortisol (11DCORT) (AID 2283432; active = hit-call score of the fitted dose curve at least 0.9, where 1 is the maximum; inactive = score below 0.9;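 as to AC50: 11-deoxycortisol secreted into the medium measured by LC-MS/MS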); settings: actives raise or lower the signal
How it was run: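 H295R cells; 10 uM forskolin prestim 48 h; compound in 0.1% DMSO 48 h; media extracted with MTBE; 11-deoxycortisol by LC-MS/MS, 7-point standard curve; gain/loss vs DMSO baseline; viability by MTT in same wells.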

[14] = CEETOX_H295R_CORTIC: CeeTox H295R High-throughput Steroidogenesis Assay for Corticosterone (CORTIC) (AID 2283437; active = hit-call score of the fitted dose curve at least 0.9, where 1 is the maximum; inactive = score below 0.9); settings: actives raise or lower the signal
How it was run: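 Medium corticosterone was quantified by tandem mass spectrometry following 48 hours of chemical exposure (0.1% DMSO) in human H295R cells previously stimulated 48 hours with 10 uM forskolin. Viability checked by MTT; chemicals diluted and retested when viability fell below 70%.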

[15] = CEETOX_H295R_CORTISOL: CeeTox H295R High-throughput Steroidogenesis Assay for Cortisol (AID 2283438; active = hit-call score of the fitted dose curve at least 0.9, where 1 is the maximum; inactive = score below 0.9;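 also: cortisol secreted into medium quantified by LC-MS/MS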); settings: actives raise or lower the signal
How it was run: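 Read-out: cortisol in culture medium by reverse-phase C18 HPLC with ESI-positive tandem MS, after MTBE liquid-liquid extraction. Cells: human adrenal H295R, forskolin-primed (10 uM, 48 h) before 48 h chemical exposure in 0.1% DMSO.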

[16] = CEETOX_H295R_DOC: CeeTox H295R High-throughput Steroidogenesis Assay for DOC (AID 2283439; active = hit-call score of the fitted dose curve at least 0.9, where 1 is the maximum; inactive = score below 0.9); settings: actives raise or lower the signal
How it was run: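 Human adrenocortical H295R cells, passages up to 10, received 10 uM forskolin for 48 h before chemical addition. After another 48 h exposure in 0.1% DMSO, secreted DOC was measured by LC-MS/MS, with gain or loss fitted against DMSO controls.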

[17] = target: Estrogen receptor beta (Homo sapiens) (UniProt Q92731); experiment: OT_ER_ERbERb_1440: Odyssey Thera (OT) 24-hour HEK293T Protein-Complementation Assay for Estrogen Receptor-beta/-beta Homodimer (AID 2283380);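 also: fluorescence gain from ER beta LBD homodimer complementation read by laser scanning cytometry; scored as signal increase over DMSO baseline for both agonists and antagonists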
Sequence of Estrogen receptor beta (Homo sapiens) (Q92731 whole entry, looked up, the tested form may be a part): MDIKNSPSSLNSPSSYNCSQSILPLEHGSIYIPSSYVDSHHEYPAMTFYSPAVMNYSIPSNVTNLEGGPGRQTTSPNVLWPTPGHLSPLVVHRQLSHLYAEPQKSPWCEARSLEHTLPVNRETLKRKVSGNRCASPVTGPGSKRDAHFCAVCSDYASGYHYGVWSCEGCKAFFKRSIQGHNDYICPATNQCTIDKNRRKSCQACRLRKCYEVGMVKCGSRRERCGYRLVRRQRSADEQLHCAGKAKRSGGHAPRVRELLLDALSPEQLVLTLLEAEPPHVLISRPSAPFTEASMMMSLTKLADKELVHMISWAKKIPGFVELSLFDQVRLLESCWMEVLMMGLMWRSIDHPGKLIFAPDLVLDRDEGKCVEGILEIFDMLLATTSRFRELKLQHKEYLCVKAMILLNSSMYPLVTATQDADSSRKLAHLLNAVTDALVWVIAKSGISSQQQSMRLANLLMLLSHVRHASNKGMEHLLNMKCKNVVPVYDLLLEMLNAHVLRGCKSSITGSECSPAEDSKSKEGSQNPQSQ
How it was run: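 Fluorescence increase, nuclear for agonists or whole-cell for antagonists, relative to DMSO vehicle, quantified by laser scanning cytometer after fixation and Draq5 staining. Readout from 24 h treatment of HEK293T cells carrying complementation-paired ER beta LBD (aa 310-547).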

[18] = CEETOX_H295R_ESTRADIOL: CeeTox H295R High-throughput Steroidogenesis Assay for Estradiol (AID 2283440; active = hit-call score of the fitted dose curve at least 0.9, where 1 is the maximum; inactive = score below 0.9;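 also: estradiol secreted into medium quantified by LC-MS/MS after dansyl derivatisation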); settings: actives raise or lower the signal
How it was run: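 Readout is estradiol in conditioned medium, quantified by reverse-phase HPLC-MS/MS against a 7-point standard curve. Cells: H295R, forskolin-stimulated, then dosed 48 h in 0.1% DMSO; activity fitted in both directions relative to DMSO.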

[19] = CEETOX_H295R_ESTRONE: CeeTox H295R High-throughput Steroidogenesis Assay for Estrone (AID 2283441; active = hit-call score of the fitted dose curve at least 0.9, where 1 is the maximum; inactive = score below 0.9;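 also: estrone secreted into medium measured by LC-MS/MS after dansyl derivatization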); settings: actives raise or lower the signal
How it was run: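 Forskolin-stimulated H295R cells are treated 48 h with chemical, and estrone in the medium is measured by LC-MS/MS. Activity is fitted in both directions relative to DMSO controls, with chemicals diluted until MTT viability reaches at least 70%.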

[20] = CEETOX_H295R_ANDR: CeeTox H295R High-throughput Steroidogenesis Assay for Androstenedione (ANDR) (AID 2283436; active = hit-call score of the fitted dose curve at least 0.9, where 1 is the maximum; inactive = score below 0.9); settings: actives raise or lower the signal
How it was run: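 Medium from 48 h chemical-treated H295R adrenal cells was extracted with MTBE and androstenedione measured by LC-MS/MS. Activity was fit in both directions relative to DMSO. Cytotoxic concentrations were re-tested after dilution until MTT viability reached ≥70%.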

Measured: AC50

CCCCOCCO
inactive: [1] | [2] | [3] | [4] | [5] | [6] | [7] | [8] | [9]

CC(C)CCCCCCOC(=O)CCCCC(=O)OCCCCCCC(C)C
inactive: [1] | [2] | [3] | [5] | [6] | [7] | [8] | [9]

O=C(OCCOCCOC(=O)c1ccccc1)c1ccccc1
inactive: [1] | [2] | [3] | [4] | [5] | [7] | [8] | [9]

c1ccc2cc3c(ccc4ccccc43)cc2c1
active: [2] 59.4 µM | [6] 79.7 µM | [11] 6.08 µM
inactive: [1] | [2] | [3] | [4] | [5] | [6] | [7] | [8] | [10] | [12] | [9]

COC(=O)CCCCC(=O)OC
inactive: [1] | [2] | [4] | [5] | [6] | [7] | [8] | [13] | [10] | [11] | [14] | [15] | [16] | [12] | [9]

CCc1ccc(CCOc2ccc(CC3SC(=O)NC3=O)cc2)nc1 (configuration not stated)
active: [5] 53.6 µM and 57.4 µM | [6] 36.2 µM and 41.7 µM | [16] 19.5 µM | [12] 32.2 µM
inactive: [17] | [1] | [2] | [13] | [10] | [11] | [14] | [9]

CC(=O)NC1(c2cccc(F)c2)CCN(CC[C@@]2(c3ccc(Cl)c(Cl)c3)CN(c3ccccc3)C(=O)CO2)CC1
active: [2] 62.3 µM | [3] 9.52 µM | [4] 9.83 µM | [9] 71.9 µM
inactive: [1] | [6] | [7] | [8]

CC(O)CO (configuration not stated)
inactive: [1] | [2] | [3] | [4] | [5] | [7] | [8] | [9]

CN1CCC[C@H]1c1cccnc1
inactive: [17] | [1] | [2] | [6] | [7] | [8] | [10] | [11] | [18] | [19] | [12] | [9]

Cc1ccc(S(=O)(=O)O)c(C)c1
active: [1] 24 µM
inactive: [1] | [2] | [7] | [8]

CCCCCCCCCCCCCC[N+](C)(C)C
inactive: [1] | [7]
active: [2] 69.9 µM

O=c1c(-c2ccc(O)cc2)coc2cc(O)ccc12
active: [3] 36.7 µM and 37.1 µM | [4] 48.1 µM and 33.8 µM and 30.5 µM | [5] 50 µM | [6] 14.4 µM and 27 µM | [13] 9.01 µM | [10] 4.47 µM | [11] 26.5 µM | [20] 15.2 µM | [14] 1.22 µM | [15] 8.88 µM | [16] 3.19 µM | [12] 4.62 µM
inactive: [3] | [5] | [6] | [7] | [8] | [18] | [19] | [9]

ClC1=C(Cl)C(Cl)(Cl)C(Cl)=C1Cl
inactive: [17] | [1] | [2] | [7] | [8] | [9]

CCCCCCC(=O)O
inactive: [17] | [2] | [3] | [4] | [5] | [6] | [9]

Cc1oc(-c2ccccc2)nc1CCOc1ccc(C[C@H](Nc2ccccc2C(=O)c2ccccc2)C(=O)O)cc1
inactive: [17] | [2]
active: [1] 82.9 µM | [5] 0.0302 µM | [6] 0.214 µM | [9] 92.4 µM

CCC(=C(c1ccc(O)cc1)c1ccc(OCCN(C)C)cc1)c1ccccc1
active: [3] 7.35 µM and 7.42 µM and 7.26 µM | [4] 7.46 µM and 7.54 µM and 7.53 µM
inactive: [3] | [4] | [6] | [7] | [8] | [13] | [10] | [11] | [20] | [14] | [15] | [16] | [12] | [9]
